Screen size: about 24,000 compounds; about 40 (0.2%) were called active.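 Rule for the calls: active = inhibition of disassembly above about 33% (limit read from the data); inconclusive = likely self-fluorescent, control bead median signal at least 40; inactive = the rest.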 The sample as a whole holds a higher share of actives than the screen did.
Each molecule was assayed on 26S proteasome (yeast, GFP-tagged, ATP-dependent disassembly) (assay: blockers of yeast 26S proteasome breakdown – biochemical, bead-based flow cytometry, GFP-tagged proteasome, primary screen (AID 751;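 note: plate controls were ATP control with full disassembly for no effect and ATP-gamma-S intact proteasomes for full effect; higher percent means more bead fluorescence retained so stronger block of disassembly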)). Details: anti-FLAG beads, hits give high values, concentration not given here.

| Structure (SMILES) | inhibition of disassembly |
| --- | --- |
| CN1CCN(CCCNC(=O)c2cc3c(=O)oc4ccccc4c3s2)CC1 | -0.65% (inactive) |
| COc1ccc(CN2CN(C(C)C)CSC2=S)cc1 | -0.35% (inactive) |
| Fc1ccc2nc(Nc3nc4c(s3)CCCC4)sc2c1 | 96.9% (active) |
| COc1ccccc1NC(=O)CN1CCN(S(=O)(=O)c2ccc(Br)cc2)CC1 | -0.52% (inactive) |
| Cc1ncn(C23CC4CC(CC(O)(C4)C2)C3)n1 | -1.21% (inactive) |
| C#CCN1C(=O)C(O)(CC(=O)c2cc(OC)ccc2OC)c2ccccc21 (configuration not stated) | -0.27% (inactive) |
| COc1ccc(C(=O)N(CCN2CCOCC2)CC(=O)NC2CCCC2)cc1OC | 1% (inactive) |
| CCOc1ccc(OCC)c(NC(=O)C(NS(=O)(=O)c2ccc3c(c2)oc(=O)n3C)C(C)C)c1 (configuration not stated) | -0.66% (inactive) |
| O=C(c1ccccc1)c1ccc2nc(N3CCCCC3)c3nncn3c2c1 | 3.43% (inactive) |
| CCn1c(SCC(=O)Nc2nccs2)nnc1-c1ccncc1 | 1.46% (inactive) |
| CC1C=CCC2C(=O)N(c3cccc(C(=O)N4CCCCCC4)c3)C(=O)C12 (configuration not stated) | -0.22% (inactive) |
| Cc1ccc(C(c2sc3nc(C)nn3c2O)N2CCN(c3ccccc3)CC2)cc1 (configuration not stated) | -0.53% (inactive) |
| CC12COC3(C(=O)Nc4ccc(Cl)cn4)CC1CCC32C (configuration not stated) | 0.35% (inactive) |
| C#CC(C)(C)NC(=O)CSc1nc2c(c(=O)n(C)c(=O)n2C)n1CCCC | 0.06% (inactive) |
| CCN(CCCNC(=O)C1CCN(S(=O)(=O)c2cnc[nH]2)CC1)c1ccccc1 | 0.49% (inactive) |
| CCOC(=O)N1CCC(Nc2c(NCCCN3CCN(c4ccc(OC)cc4)CC3)c(=O)c2=O)CC1 | 1.14% (inactive) |
| COc1cccc(NC(=O)Cn2cnc3sc(C)c(S(=O)(=O)N4CCN(C)CC4)c3c2=O)c1 | -0.73% (inactive) |
| CCOC(=O)c1ccc(NC(=O)CS(=O)(=O)c2cn(CC)c3ccccc23)cc1 | -1.63% (inactive) |
| CCOc1cc2c(cc1OCC)C(C(=O)O)C(c1ccc(OC)c(O)c1)N(C)C2=O (configuration not stated) | 0.12% (inactive) |

| Structure (SMILES) | inhibition of disassembly |
| --- | --- |
| O=C(Cc1nn[nH]n1)NCCC1=CCCCC1 | 3.56% (inactive) |
| COc1cccc(Nc2nnc(SCC(=O)N3CC(C)OC(C)C3)s2)c1 (configuration not stated) | -3.96% (inactive) |
| COc1ccc(NC(=O)CN2CCN(S(=O)(=O)c3ccc(F)cc3)CC2)cc1Cl | 0.32% (inactive) |
| CCOc1cc2[nH]c(=S)n(CCCN3CCCC3=O)c(=O)c2cc1OCC | -0.66% (inactive) |
| CCN(CC)S(=O)(=O)c1ccc(NC(=O)CN(c2cccc(F)c2)S(C)(=O)=O)cc1 | 2.21% (inactive) |
| O=C(Nc1nc2ccc(S(=O)(=O)N3CCCC3)cc2s1)C1CCCO1 (configuration not stated) | -0.99% (inactive) |
| O=C(Nc1c2c(nn1-c1ccc(F)cc1)CS(=O)C2)C12CC3CC(CC(C3)C1)C2 (configuration not stated) | -2.52% (inactive) |
| CNC(=O)c1ccc2nc(NC(C)=O)sc2c1 | 3.41% (inactive) |
| O=C1c2ccncc2C(=O)N1C1CCCCC1 | -0.82% (inactive) |
| CCOC(=O)C1CCN(C(=O)c2oc3ccc(S(=O)(=O)N4CCCCCC4)cc3c2C)CC1 | 0.89% (inactive) |
| CCCCc1nc2c(=O)[nH]c3ccccc3c2o1 | 0.25% (inactive) |
| Nc1nc(SCCOc2ccccc2)n[nH]1 | 1.41% (inactive) |
| Cc1ccsc1C(C(=O)NC1CCCCC1)N(C(=O)Cc1cccs1)C1CC1 (configuration not stated) | 1.54% (inactive) |
| COc1ccccc1N1CCN(c2nc3ccccc3n3nnnc23)CC1 | 22.2% (inactive) |
| CCOCCc1c(O)nc(SCC(=O)NCc2ccco2)[nH]c1=O | -2.18% (inactive) |
| Fc1ccc2nc(N3CCCCC3)sc2c1 | 0.07% (inactive) |
| O=C(CCCN1C(=O)C2C3C=CC(C3)C2C1=O)N1CCN(c2ccccc2)CC1 (configuration not stated) | -1.14% (inactive) |
| CCOC(=O)c1c(C)oc2ccc(OCC(=O)N(CC)CC)cc12 | 0.35% (inactive) |
| CCOC(=O)Cc1csc(NC(=O)CN(C)S(=O)(=O)c2ccc3c(c2)CCC(=O)N3)n1 | 0.365% (inactive) |

| Structure (SMILES) | inhibition of disassembly |
| --- | --- |
| CCCCNC(=O)c1c[nH]c2ccc(S(=O)(=O)Nc3ccc(OCC)cc3)cc2c1=O | 0.53% (inactive) |
| COc1cc(C(O)c2nc3ccccc3n2C)cc(OC)c1OC (configuration not stated) | 1.95% (inactive) |
| CC(c1nnc(SCC(=O)Nc2sccc2C#N)n1-c1ccc(Cl)cc1)N(C)C (configuration not stated) | 0.73% (inactive) |
| Cc1nn(-c2ccccc2)c2[nH]c(C(F)(F)F)cc(=O)c12 | 0.28% (inactive) |
| CCOc1ccccc1NC(=O)C1CCC(CNc2c(N3CCOCC3)c(=O)c2=O)CC1 (configuration not stated) | 0.11% (inactive) |
| CCSc1nc2c(c(=O)[nH]1)C(c1cccnc1)C(C(=O)OC(C)C)=C(C)N2 (configuration not stated) | 0.035% (inactive) |
| CCCn1cc(SCC(N)=O)c2ccccc21 | -0.93% (inactive) |
| CC(=O)NCC(=O)N(C)C(C(=O)Nc1ccc2c(c1)OCCO2)c1ccccc1 (configuration not stated) | 2.08% (inactive) |
| Cc1nnc(NC(=O)CCC(=O)N2CCC(C)CC2)s1 | -1.57% (inactive) |
| CCOC(=O)c1sc(=S)n2c1[nH]c(=O)c1ccc(C(=O)OC)cc12 | 0.98% (inactive) |
| O=C(NCc1cccs1)c1ccc2c(c1)ncn2C1CCCC1 | 0.01% (inactive) |
| Cn1c(=O)[nH]c(=O)c2c1nc(N(CCO)Cc1ccccc1)n2Cc1ccccc1Cl | 0.72% (inactive) |
| Cc1nnc(SCCCn2c(N3CCCCC3)nc3c2c(=O)[nH]c(=O)n3C)s1 | -3.02% (inactive) |
| Fc1ccccc1C(c1nnnn1Cc1ccc2c(c1)OCO2)N1CCN(Cc2ccccc2)CC1 (configuration not stated) | -0.69% (inactive) |
| Cc1nonc1NC(=O)c1ccccc1Br | -2.02% (inactive) |
| CCOC(=O)N1CCC(NC(=O)CN2C(=O)COc3ccc(C(C)(C)C)cc32)CC1 | -0.61% (inactive) |
| Cc1ccc(S(=O)(=O)N(C)CC(=O)NC2CCCC2)cc1 | 1.94% (inactive) |
| O=C(c1ccc2c(c1)N(Cc1ccc(F)cc1)C(=O)CS2)N1CCOCC1 | 3.05% (inactive) |
| CC(=O)C1C(c2cccc(Oc3ccccc3)c2)NC(=O)NC1(O)C(F)(F)F (configuration not stated) | 3.33% (inactive) |

From PubChem BioAssay AID751 (NMMLSC, 2007)
